Screens from PubChem BioAssay.
Eya2 inh – Eya2 (human) phosphatase inhibition; O00167; recombinant Eya2, OMFP fluorescence dephosphorylation (OMFP is methylfluorescein phosphate); Potency, µM (highest dose often 76.9 µM), for inactives: at the highest dose activity, negative = inhibition, hits mostly inhibitors; actives 0.006% (n = 330,000); AID 488837
Target sequence (O00167 whole entry, looked up): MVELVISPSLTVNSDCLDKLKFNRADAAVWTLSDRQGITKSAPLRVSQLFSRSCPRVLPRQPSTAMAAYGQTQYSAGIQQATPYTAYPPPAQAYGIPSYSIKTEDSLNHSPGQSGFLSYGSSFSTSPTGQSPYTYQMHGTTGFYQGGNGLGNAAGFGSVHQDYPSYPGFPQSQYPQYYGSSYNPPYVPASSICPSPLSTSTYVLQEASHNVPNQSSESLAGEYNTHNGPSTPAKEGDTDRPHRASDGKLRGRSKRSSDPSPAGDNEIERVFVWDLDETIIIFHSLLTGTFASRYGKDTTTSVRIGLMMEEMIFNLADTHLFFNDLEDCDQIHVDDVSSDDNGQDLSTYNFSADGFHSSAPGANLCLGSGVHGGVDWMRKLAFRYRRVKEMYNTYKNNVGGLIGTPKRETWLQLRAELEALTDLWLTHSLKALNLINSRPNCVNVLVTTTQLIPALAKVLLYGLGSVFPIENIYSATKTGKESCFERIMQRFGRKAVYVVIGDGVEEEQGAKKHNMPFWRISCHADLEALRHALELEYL
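Eya2 (0.2 uM) preincubated 10 min at ambient with compound, then OMFP substrate added at 50 uM; 10 min reaction in 50 mM HEPES pH 7.5, 50 mM NaCl, 5 uM MgCl2, 0.05% BSA, 1 mM DTT. Fluorescence read at Ex 485/Em 525 nm.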
N370S GC – N370S glucocerebrosidase modulation, Gaucher chaperone candidate; N370S GC spleen homogenate, 4MU-glucoside fluorescence; Potency, µM (series often up to 59.4 µM), inactives show at the highest dose activity change, negative = inhibition, usual class: inhibitors; actives 0.092% (n = 330,000);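 further: 0% = full enzyme activity and -100% = no enzyme basal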
MmCpn inh – M. maripaludis TRiC chaperonin inhibition; purified Mm-Cpn ATPase, ADP Transcreener TR-FRET; Potency, µM (titrated, usually from 76.9 µM), without a hit: top-dose activity, negative = inhibition, hits mostly inhibitors; actives 0.031% (n = 330,000); further: nearly all actives have a fitted effect of over 80% in size
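25 nM Mm-CPN + cpd, 10 min 37°C; + 10 uM ATP, 30 min 37°C; buffer 30 mM Tris pH 7.4, 100 mM KCl, 5 mM MgCl2, 1 mM DTT; Transcreener ADP HTRF detection 30 min RT.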
USP2a inh – USP2a (human) protease inhibition; O75604; USP2 core, Ub-CHOP2 coupled fluorogenic reporter, 485/531; Potency, µM (highest dose often 38.3 µM), for inactives: at the highest dose activity change, negative = inhibition, usual class: inhibitors; actives 0.01% (n = 330,000); AID 463254;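 further: plate controls were DMSO wells for no effect and full inhibition by NEM control for full effect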
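Deubiquitinase activity read as fluorescence (485/531 nm) after Ub-CHOP2 cleavage activates the enterokinase reporter on its substrate; USP2 core 10nM, Ub-CHOP2 and substrate 25nM each, 30min compound preincubation then 60min RT; data normalized to NEM, curves fitted.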
The depositor's hits bear a star; ? = inconclusive; . = no result given; [ ] = dose if it differs, or a comment. This is a sample that favours compounds with a hit; in the whole collection about 0.1% have one here. The call rests on the fitted dose curve; in most records, active means well fitted curve in the direction sought with a large enough effect; inconclusive means small, poorly fitted or top-dose-only effect, or another doubt; inactive means no such curve, though single readings can be large; an effect the other way counts as inactive or inconclusive. Unless noted, on the % scale 0 is the no-effect control and ±100 the full control effect; potency means the concentration at half of the fitted maximal effect.

SMILES	Eya2 inh	N370S GC	MmCpn inh	USP2a inh
CN1[C@@H]2CC[C@@H]1CC(OC(=O)[C@H](CO)c1ccccc1)C2 (some centres not stated)	.	-16.8%	.	.
C=CC1=C2C=C(C3CC3)N(CCCOC(C)C)C=C2C(=O)C(C)(OC(=O)c2ccco2)C1=O (configuration not stated)	.	9.1%[12.8 µM]	.	.
OCCN1CCN(C(=S)c2ccc(Cl)cc2)CC1	1.7%	-2.5%	0.1%	-1.4%
OC[C@@H]1OC(O)[C@@H](O)[C@H](O)[C@@H]1O (some centres not stated)	.	-11.9%	.	.
O=C(C1=C[C@@H](c2ccc(C(F)(F)F)cc2)C[C@@H](OCc2ccc(CO)cc2)O1)N1CCN(Cc2ccccc2)CC1	5.7%	12.6µM*	.	4.5%
COc1cc(CNCCc2c[nH]c3ccccc23)ccc1OCc1ccc(F)cc1	-26.7%	15.8µM*	0.8%	-1.7%
CCc1cccc(N(C)C(N)=Nc2cccc3ccccc23)c1	2.6%	12.6µM*	0.6%	-7.3%
O=C1NC(=Nc2ccccc2)S/C1=C\C=C\c1ccco1	0.9%	6.6%	-1.7%	5.62µM*
CCOC(=O)/C(C#N)=C\c1ccc(N2CCN(C/C=C/c3ccccc3)CC2)cc1	2.6%	15.8µM*	0.7%	5.7%
CCCCc1cc(=O)oc2cc(OC(C)C(=O)NCCN3CCOCC3)c(Cl)cc12 (configuration not stated)	-6.1%	20µM*	-1.7%	0.9%
COC(=O)C1=C(C(=O)OC)[C@@H]2N(Cc3ccccc3)c3ccccc3[C@@]23C[C@@H](C(=O)OC)N(S(=O)(=O)c2ccc(OC)cc2)C3=N1	.	-15.4%[12.8 µM]	.	.
COc1ccc2[nH]cc(CCNc3nc(-c4cccnc4)nc4ccccc34)c2c1	.	12.6µM*	.	.
CN1CCN(Cc2nc3ccccc3c(=O)n2Cc2nc(-c3cccc([N+](=O)[O-])c3)cs2)CC1	0.1%	5.6%	1.5%	-10.6%
COC(=O)[C@@H](NC(=O)N1CCc2nc(-c3ccc(OC)cc3C)c3c(c2C1)CO[C@@H](c1ccccc1)C3)C(C)C	.	-18.6%[12.8 µM]	.	.
O=C1OCC2=C1C(c1ccc(F)cc1)Sc1ccccc1N2 (configuration not stated)	-34.9%	17.8µM*	-1.9%	-1.4%
Cc1ccccc1CN1C(=O)/C(=C\c2ccc(C(=O)NCCN3CCOCC3)cc2)Sc2ccccc21	-5.9%	?	-0.2%	-2.0%
O=[N+]([O-])c1cccc(CN2C(COCc3ccccc3)CCC=CS2(=O)=O)c1 (configuration not stated)	.	5.3%	.	.
Cn1c(=O)c(C(=O)Nc2ncccc2O)c(O)c2ccccc21	56.2µM*	-3.2%	-1.9%	?
CCOC(=O)/C(C#N)=C\c1cc(C)n(-c2ccccc2)c1C	6.4%	4.2%	-2.0%	-0.7%
CC(=O)c1ccc2c(c1)C1C=CCC1C(C(=O)O)N2 (configuration not stated)	9.1%	8.9%	-2.6%	11.2µM*
COc1cc(C(C(=O)NC(C)(C)C)N(C(=O)CNC(=O)c2cccs2)c2ccc(C(C)C)cc2)cc(OC)c1OC (configuration not stated)	2.8%	12.0%	-1.6%	-7.1%
COC(=O)c1c(-c2ccc(OC)cc2)sc2ccc(OC)cc12	?	.	44.7µM*	0.8%
CO[C@@H]1COC(=O)C/C=C\[C@@H](C)[C@H](OC)COC(=O)C/C=C\[C@H]1C	.	1.5%[12.8 µM]	.	.
OC(CNc1nc(-c2cccnc2)nc2ccccc12)c1ccccc1 (configuration not stated)	-7.0%	10µM*	-1.9%	1.6%
CCOc1ccc(NC(=O)CNC(=O)c2cn(-c3ccccc3OC)c(=O)c3ccccc23)cc1	-18.8%	12.6µM*	-0.4%	0.2%
SMILES	Eya2 inh	N370S GC	MmCpn inh	USP2a inh
COc1ccc(CNc2ccnc(-c3ccccc3OC)n2)c(OC)c1	.	-11.7%	.	.
C=CC1=C2C=C(C3CC3)N(CCN3CCOCC3)C=C2C(=O)C(C)(OC(=O)c2ccco2)C1=O (configuration not stated)	.	-14.3%[12.8 µM]	.	.
c1ccc(Nc2nc(-c3ccccc3)nc3ccccc23)cc1	-6.1%	?	-2.3%	2.4%
CCCCCCNC(=O)Nc1ccc(S(=O)(=O)Nc2ccc(CCNC[C@H](O)COc3ccc(O)cc3)cc2)cc1	.	7.94µM*	.	.
COc1cc(OC)c2c(c1C(CCN1CCOCC1)c1ccc(N(C)C)cc1)OC(=O)CC2c1ccc(N(C)C)cc1 (configuration not stated)	-8.7%	10µM*	0.9%	-1.4%
N=C1Sc2ccccc2C2=NCCCN12	.	-0.1%	.	.
COc1ccccc1-c1nc(NCc2cccnc2)c2ccccc2n1	.	-7.9%	.	.
